# How the values were obtained:
# Assay in all cases: DAPPL (digital affinity profiling via proximity ligation, sequencing); 10 mM Tris-HCl pH 7.5, 50 mM NaCl, 1 mM DTT, 4% glycerol, room temperature, 30 min; GST-TFs on glutathione beads, 16-mer random dsDNA library, 0.1% formaldehyde crosslink after washing; high values mean tight binding
# SPIB = SPIB (Homo sapiens, UniProt Q01892 1-262); details: protein: recombinant; tags: N-terminal GST; dsDNA, one strand shown
# Procedure, shortened: (§1)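 Binding signal is each hexamer's read frequency for a factor divided by its frequency in the tag-only sample. The factors were GST-fused human transcription factors from yeast, captured on glutathione beads, DNA-barcoded and pooled with that sample. Pools were incubated with 200 nmole of a random double-stranded 16-mer DNA library in Tris/NaCl/DTT/glycerol buffer at room temperature for 30 min, then washed, crosslinked with 0.1% formaldehyde, proximity-ligated with BsaI/T4 ligase (1 h, 37 °C), PCR-amplified and sequenced on an Illumina NextSeq500.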
# ELK3 = biological target: T1, ELK3 (Homo sapiens, UniProt P41970 1-407); details: protein: recombinant; tags: N-terminal GST; dsDNA, one strand shown
# T1 sequence: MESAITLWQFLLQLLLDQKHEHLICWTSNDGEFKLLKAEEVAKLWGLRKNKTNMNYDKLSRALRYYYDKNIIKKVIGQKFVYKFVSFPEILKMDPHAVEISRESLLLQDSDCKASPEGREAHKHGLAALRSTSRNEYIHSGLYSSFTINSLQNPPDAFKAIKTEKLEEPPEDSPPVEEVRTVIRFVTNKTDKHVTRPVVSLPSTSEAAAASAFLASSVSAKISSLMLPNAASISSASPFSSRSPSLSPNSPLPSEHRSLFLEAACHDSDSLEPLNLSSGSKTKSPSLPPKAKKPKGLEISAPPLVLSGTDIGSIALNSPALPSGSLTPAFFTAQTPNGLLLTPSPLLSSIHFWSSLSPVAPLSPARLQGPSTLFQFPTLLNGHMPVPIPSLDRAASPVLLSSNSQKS
# Procedure, shortened: as §1
# HSF1 = HSF1 (Homo sapiens, UniProt Q00613 1-529); details: protein: recombinant; tags: N-terminal GST; chain copies: 3; dsDNA, one strand shown
# HSF1, sequence (Q00613 whole entry): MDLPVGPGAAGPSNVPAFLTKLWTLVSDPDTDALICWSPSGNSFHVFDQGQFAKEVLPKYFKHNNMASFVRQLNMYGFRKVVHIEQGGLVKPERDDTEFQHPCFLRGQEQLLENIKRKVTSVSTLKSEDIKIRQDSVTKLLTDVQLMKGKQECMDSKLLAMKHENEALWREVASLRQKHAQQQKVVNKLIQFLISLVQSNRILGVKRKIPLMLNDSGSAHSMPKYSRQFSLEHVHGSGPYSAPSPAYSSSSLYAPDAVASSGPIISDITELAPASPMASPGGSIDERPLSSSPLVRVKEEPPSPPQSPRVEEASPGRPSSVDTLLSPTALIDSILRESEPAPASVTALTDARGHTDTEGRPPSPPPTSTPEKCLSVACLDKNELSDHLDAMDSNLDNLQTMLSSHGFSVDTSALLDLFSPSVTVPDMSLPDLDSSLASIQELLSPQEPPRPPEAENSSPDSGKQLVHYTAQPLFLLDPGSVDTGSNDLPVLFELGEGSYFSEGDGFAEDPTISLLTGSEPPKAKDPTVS
# Procedure, shortened: as §1
# ELK4 = biological target: T2, ELK4 (Homo sapiens, UniProt P28324-2 1-405); details: protein: recombinant; tags: N-terminal GST; dsDNA, one strand shown
# T2 sequence: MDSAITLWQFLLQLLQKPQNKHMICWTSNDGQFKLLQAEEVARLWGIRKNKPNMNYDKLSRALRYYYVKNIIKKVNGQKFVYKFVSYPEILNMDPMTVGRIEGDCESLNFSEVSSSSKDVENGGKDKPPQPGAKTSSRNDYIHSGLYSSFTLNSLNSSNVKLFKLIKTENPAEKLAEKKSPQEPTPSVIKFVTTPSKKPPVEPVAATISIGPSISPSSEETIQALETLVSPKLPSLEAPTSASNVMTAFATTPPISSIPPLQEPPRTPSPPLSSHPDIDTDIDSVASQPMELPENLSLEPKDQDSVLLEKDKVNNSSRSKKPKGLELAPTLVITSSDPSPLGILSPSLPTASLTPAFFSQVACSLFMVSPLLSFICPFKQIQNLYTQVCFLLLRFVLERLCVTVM
# Procedure, shortened: as §1
# ETV2 = biological target: T3, ETV2 (Homo sapiens, UniProt O00321 1-342); details: protein: recombinant; tags: N-terminal GST; dsDNA, one strand shown
# T3 sequence: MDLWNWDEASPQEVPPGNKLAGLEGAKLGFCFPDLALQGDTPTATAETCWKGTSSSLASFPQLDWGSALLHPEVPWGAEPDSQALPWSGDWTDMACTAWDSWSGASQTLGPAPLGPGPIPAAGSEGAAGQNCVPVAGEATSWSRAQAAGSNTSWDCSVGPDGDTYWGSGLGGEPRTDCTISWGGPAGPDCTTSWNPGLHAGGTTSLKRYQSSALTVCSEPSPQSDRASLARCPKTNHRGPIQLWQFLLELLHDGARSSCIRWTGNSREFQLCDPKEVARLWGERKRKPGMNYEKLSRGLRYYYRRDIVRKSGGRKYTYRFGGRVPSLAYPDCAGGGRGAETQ
# Procedure, shortened: as §1
# ETV3L = biological target: T4, ETV3L (Homo sapiens, UniProt Q6ZN32 1-361); details: protein: recombinant; tags: N-terminal GST; dsDNA, one strand shown
# T4 sequence: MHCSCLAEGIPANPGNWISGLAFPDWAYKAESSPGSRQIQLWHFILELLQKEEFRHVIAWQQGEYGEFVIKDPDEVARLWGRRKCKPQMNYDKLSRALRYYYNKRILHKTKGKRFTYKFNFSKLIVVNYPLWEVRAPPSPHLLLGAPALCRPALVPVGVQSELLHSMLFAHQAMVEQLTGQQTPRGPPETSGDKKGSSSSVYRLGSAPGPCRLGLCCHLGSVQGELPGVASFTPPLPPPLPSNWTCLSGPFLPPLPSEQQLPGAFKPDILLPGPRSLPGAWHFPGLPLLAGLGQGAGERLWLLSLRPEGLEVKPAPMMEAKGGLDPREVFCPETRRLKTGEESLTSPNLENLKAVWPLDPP
# Procedure, shortened: as §1
# ETS2 = biological target: T5, ETS2 (Homo sapiens, UniProt P15036 1-469); details: protein: recombinant; tags: N-terminal GST; dsDNA, one strand shown
# T5 sequence: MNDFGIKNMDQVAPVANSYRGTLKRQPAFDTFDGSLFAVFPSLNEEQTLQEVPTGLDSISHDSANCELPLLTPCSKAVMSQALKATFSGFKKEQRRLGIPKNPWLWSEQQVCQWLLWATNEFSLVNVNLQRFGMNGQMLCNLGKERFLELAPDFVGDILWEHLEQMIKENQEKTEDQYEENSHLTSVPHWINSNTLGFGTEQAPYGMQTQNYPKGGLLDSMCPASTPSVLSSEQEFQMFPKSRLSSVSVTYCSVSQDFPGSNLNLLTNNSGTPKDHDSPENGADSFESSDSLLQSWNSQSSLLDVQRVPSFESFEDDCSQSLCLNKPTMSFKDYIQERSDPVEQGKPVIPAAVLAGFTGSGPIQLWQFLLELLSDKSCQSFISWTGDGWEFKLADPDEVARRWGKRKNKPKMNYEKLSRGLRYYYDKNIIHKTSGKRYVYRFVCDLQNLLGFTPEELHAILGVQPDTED
# Procedure, shortened: as §1
# SPIB, sequence (Q01892 whole entry, the tested form may be a part): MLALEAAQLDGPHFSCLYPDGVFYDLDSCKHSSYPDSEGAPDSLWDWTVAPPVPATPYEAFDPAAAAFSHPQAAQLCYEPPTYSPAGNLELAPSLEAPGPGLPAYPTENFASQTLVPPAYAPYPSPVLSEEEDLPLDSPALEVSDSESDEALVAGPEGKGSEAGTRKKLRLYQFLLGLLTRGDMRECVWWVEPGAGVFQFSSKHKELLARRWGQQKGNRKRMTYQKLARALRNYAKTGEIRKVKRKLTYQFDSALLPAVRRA
sequence,measurement,setting,value
GCCTGG,binding signal,SPIB,"1.04 fold enrichment (6-mer frequency, TF over GST control)"
same,binding signal,ELK3,"1.01 fold enrichment (6-mer frequency, TF over GST control)"
same,binding signal,HSF1,"1.05 fold enrichment (6-mer frequency, TF over GST control)"
same,binding signal,ELK4,"1.08 fold enrichment (6-mer frequency, TF over GST control)"
same,binding signal,ETV2,"1.19 fold enrichment (6-mer frequency, TF over GST control)"
same,binding signal,ETV3L,"1 fold enrichment (6-mer frequency, TF over GST control)"
same,binding signal,ETS2,"1.02 fold enrichment (6-mer frequency, TF over GST control)"

# Source: article PMC7862700, “An all-to-all approach to the identification of sequence-specific readers for epigenetic DNA modifications on cytosine”
